Shown are actives, neighbours in structure and some others; about 19% of the full set was active somewhere.
HT1080 IDH1KD tx: toxicity to HT-1080 IDH1 knockdown cells (counter line); Potency, µM (series often up to 46.1 µM), for inactives: at the top dose activity, negative = toxicity, most hits filed as cytotoxic; AID 686971; 360,000 compounds, 2% hits; HT-1080 IDH1 knockdown viability, ATP luminescence, 48 h;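 also: potency is read from the fitted curve at half-maximal effect; 0% = DMSO wells and -100% = cell-free medium wells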
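Luminescent ATP read-out (CellTiter-Glo, 10 min at room temperature) after 48 h compound exposure at 37 °C gave viability of IDH1-knockdown HT-1080 cells. Activity was normalised to DMSO and cell-free wells, then fitted as concentration-response curves.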
HT1080NT lethal: kills 2HG-producing HT-1080-NT fibrosarcoma cells; HT-1080-NT fibrosarcoma viability, CellTiter-Glo ATP luminescence, 48 h; Potency, µM (doses to about 46.1 µM), inactives show at the highest dose activity, negative = less viability, most hits filed as cytotoxic; 360,000 compounds, 1.6% hits; AID 686970;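 also: NT is the 2HG producing partner of a matched IDH1 knockdown line; potency is read from the fitted curve at half-maximal effect; 0% = DMSO-treated cells and -100% = media-only wells without cells; nearly all actives have a fitted effect of over 55% in size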
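Viability of the 2HG-overproducing fibrosarcoma line after 48 hours of compound exposure at 37 degrees C was determined by luminescence with CellTiter-Glo, and concentration-effect curves were then fitted and categorized.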
TDP1 cell CPT: growth inhibition of DT40 Tdp1-/-;hTDP1 cells with camptothecin (screen for TDP1 inhibitors); chicken DT40 Tdp1-/-;hTDP1 cells + 20 nM CPT, ATP luminescence, 48 h; 420,000 compounds, 12% hits; Potency, µM (titrated, usually from 46.2 µM), for the others: top-dose activity change, negative = growth inhibition, usual class: inhibitors; also: potency is read from the fitted curve at half-maximal effect; nearly all actives have a fitted effect of over 55% in size
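Cell growth measured by CellTiter-Glo luminescence after a minimum 48 h, 37 C compound exposure with 20 nM CPT in Tdp1-knockout DT40 cells stably expressing hTDP1, seeded 400/well; qHTS titration format.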
uPA generation: inhibitors of cell surface uPA generation; AID 540303; cell surface uPA generation assay, qHTS; 330,000 compounds, 0.31% hits; Potency, µM (doses to about 38.3 µM), inactives show at the top dose activity change, negative = inhibition, most hits filed as inhibitors; active = well fitted inhibition curve with a large enough effect; inconclusive = small, poorly fitted or top-dose-only effect; inactive = no such curve, though single readings can be large or run the other way; tested in mouse RAW 264.7 cells; also: potency is read from the fitted curve at half-maximal effect; nearly all actives have a fitted effect of over 55% in size
TDP1 cell noCPT: qHTS for Inhibitors of human tyrosyl-DNA phosphodiesterase 1 (TDP1): qHTS in cells in absence of CPT. DT40 Tdp1-/- hTDP1 cells, no CPT, ATP luminescence, 48 h. Potency, µM (highest dose often 46.2 µM), inactives show top-dose activity change, negative = growth inhibition, usual class: inhibitors. 420,000 compounds, 15% hits; also: potency is read from the fitted curve at half-maximal effect; nearly all actives have a fitted effect of over 55% in size
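Growth of hTDP1-complemented DT40 Tdp1-knockout cells is measured by ATP luminescence after at least 48 hr compound exposure at 37 °C, with DMSO substituting for the 20 nM CPT used in the parallel screen.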
IL-1B inflam inh: inhibitors of inflammasome signaling (IL-1 beta secretion); THP-1 LPS/ATP IL-1B secretion, AlphaLISA, 16 h; active compounds read low; activity change, % at 57.5 µM; 360,000 compounds, 4.7% hits; AID 743279; in the data active = activity change below about -50%; inconclusive = mostly about -30% to -49%
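Secreted IL-1B measured by AlphaLISA bead assay after 16 h compound exposure of THP-1 cells; compounds (final up to 57.5 uM) added 1 h before LPS (250 ng/mL) and ATP (1.25 mM) stimulation; lower signal means less secretion.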
Numbers without * were called inactive; u = inconclusive; x = not tested or not shown; [ ] = another dose, or the depositor's remark. Unless noted, calls follow the shape of the dose curve; as a rule, active = well fitted curve in the direction sought with a large enough effect; inconclusive = small, poorly fitted or top-dose-only effect, or another doubt; inactive = no such curve, though single readings can be large; an effect the other way counts as inactive or inconclusive. Unless noted, % is scaled to controls: 0 for no effect and ±100 for the full control effect.

SMILES	HT1080 IDH1KD tx	HT1080NT lethal	TDP1 cell CPT	uPA generation	TDP1 cell noCPT	IL-1B inflam inh
COc1ccc(Cl)cc1NC(=O)CN(C)CC(=O)Nc1ccccc1-c1ccccc1	u	-8%	18µM*	5%	23µM*	-3
O=C(COc1ccccc1C(=O)O)Nc1ccc(SC(F)F)cc1	27%	24%	16µM*	-1%	16µM*	-2
CC1(C)CO[C@@H](CC(=O)O)CN1	x	x	13%	x	2%	x
COc1cc(OC)cc(C2=Cc3ccccc3C(CC(C)=O)N2c2ccc(C#CCCO)cc2)c1 (configuration not stated)	u	u	21µM*	x	u	-19
Cc1ccc(C(=O)Nc2cccc(C(F)(F)F)c2)cc1NC(=O)c1csc(-c2ccncc2)n1	-19%	-11%	6.5µM*	16%	4.1µM*	26
COC(=O)Cc1ccc(OC2(C)CCN(Cc3ccc(-c4ccccn4)cc3)C2)cc1 (configuration not stated)	-23%	u	u	x	u	-7
CCOC(=O)N1CCN(C(=O)C2CCC(=O)N(Cc3cccc(C(F)(F)F)c3)C2)CC1 (configuration not stated)	10%	6%	-1%	3%	5%	-1
CC(=O)N1CCc2cc(C(=O)CN3CCC(C)CC3)ccc21	4%	23%	u	-2%	-2%	11
CCN(C[C@H]1N[C@@](CC)(C(=O)OC)[C@H]2C(=O)N(C)C(=O)[C@@H]12)C(=O)Nc1ccccc1	1%	-1%	-20%	-6%	-1%	-2
CCCCCNC(=O)C(c1ccnc2ccccc12)n1c(=O)c(-c2cc3ccccc3[nH]2)nc2ccccc21 (configuration not stated)	-22%	-26%	u	x	u	-12
COc1ccc([N+](=O)[O-])cc1NC(=O)CCSCCc1ccccn1	-4%	-3%	u	0%	u	48
O=C(CSc1nnc(-c2ccc(Br)cc2)n1-c1ccccc1)c1ccccc1	x	x	7.3µM*	x	4.1µM*	x
CCCn1c(=O)c(C(=O)N/N=C/c2ccccc2F)c(O)c2ccccc21	16%	30%	17%	-1%	20%	0
COc1ccc2c(c1)CC(NC(=O)Nc1cc(Cl)ccc1OC)CO2 (configuration not stated)	x	x	23µM*	x	u	x
COc1cccc2[nH]c(C(=O)NN)c(N)c12	-11%	-2%	u	-1%	16µM*	25
NC(=O)Cn1c(=O)n(CCCCCC(=O)NCc2ccc3c(c2)OCO3)c(=O)c2sccc21	x	x	-14%	x	-12%	x
O=C(N/N=C/c1ccc(O)c(O)c1)c1ccc(CSc2cccc3cccnc23)cc1	-20%	-21%	u	-9%	8.2µM*	2
Cc1cccc(C)c1-n1nnnc1C(c1ccnc2ccccc12)N1CCCN(C(=O)OC(C)(C)C)CC1 (configuration not stated)	u	16%	u	x	18µM*	37
FC(F)(F)c1nc(NCc2cccnc2)c2ccccc2n1	-13%	-12%	u	-4%	23µM*	-3
CCOc1ccc(CCNC(=O)c2cnc3sc(N(CC)CC)nn3c2=O)cc1OCC	x	x	-8%	x	u	x
COC(=O)c1ccc2nc(-c3cccc(Cl)c3)c(CC3CCCCC3)n2c1	10%	14%	5%	x	-17%	70
COc1ccccc1-c1cc(NCc2cnc(C)cn2)ncn1	x	x	14%	x	6%	x
CCCS(=O)(=O)N1CCCC(C(=O)Nc2ccc3c(c2)CCC3)C1 (configuration not stated)	-7%	2%	u	6%	-14%	0
CCc1ccc(CNC(=O)C2CCN(C(=O)N3CC(CC)Oc4ccc(C)cc43)CC2)cc1 (configuration not stated)	x	x	21µM*	x	21µM*	x
